# Legend:
# Experiment in all cases: DAPPL (digital affinity profiling via proximity ligation, sequencing); 10 mM Tris-HCl pH 7.5, 50 mM NaCl, 1 mM DTT, 4% glycerol, room temperature, 30 min; GST-TFs on glutathione beads, 16-mer random dsDNA library, 0.1% formaldehyde crosslink after washing; high values mean tight binding
# Conditions in all cases: protein: recombinant; tags: N-terminal GST; dsDNA, one strand shown
# FLI1 = biological target: T1, FLI1 (Homo sapiens, UniProt Q01543 1-452)
# T1 sequence: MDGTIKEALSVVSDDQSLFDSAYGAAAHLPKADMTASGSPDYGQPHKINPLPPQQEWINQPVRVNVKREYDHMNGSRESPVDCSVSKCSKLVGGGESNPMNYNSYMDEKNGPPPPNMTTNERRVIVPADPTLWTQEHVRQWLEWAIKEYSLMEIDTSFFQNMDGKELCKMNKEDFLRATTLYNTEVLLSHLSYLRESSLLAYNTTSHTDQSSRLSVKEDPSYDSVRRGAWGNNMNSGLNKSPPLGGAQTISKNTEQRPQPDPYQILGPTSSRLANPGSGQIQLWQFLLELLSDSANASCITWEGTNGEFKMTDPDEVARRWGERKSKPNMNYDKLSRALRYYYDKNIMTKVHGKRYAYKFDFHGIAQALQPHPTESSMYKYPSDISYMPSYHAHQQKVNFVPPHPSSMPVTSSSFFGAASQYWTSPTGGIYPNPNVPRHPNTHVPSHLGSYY
# Outline: (§1)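 Human transcription factors fused to GST were expressed in yeast, captured on glutathione beads, given DNA barcodes and pooled with a GST-only negative control. Pools were incubated with 200 nmole of a 16-mer random double-stranded DNA library in Tris/NaCl/DTT/glycerol buffer at room temperature for 30 min. They were then washed, crosslinked with 0.1% formaldehyde, proximity-ligated (BsaI/T4 ligase, 1 h, 37 °C), PCR-amplified and sequenced on an Illumina NextSeq500. Binding signal is each 6-mer's read frequency for a factor divided by its frequency for the GST control.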
# ELK1 = biological target: T2, ELK1 (Homo sapiens, UniProt P19419 1-428)
# T2 sequence: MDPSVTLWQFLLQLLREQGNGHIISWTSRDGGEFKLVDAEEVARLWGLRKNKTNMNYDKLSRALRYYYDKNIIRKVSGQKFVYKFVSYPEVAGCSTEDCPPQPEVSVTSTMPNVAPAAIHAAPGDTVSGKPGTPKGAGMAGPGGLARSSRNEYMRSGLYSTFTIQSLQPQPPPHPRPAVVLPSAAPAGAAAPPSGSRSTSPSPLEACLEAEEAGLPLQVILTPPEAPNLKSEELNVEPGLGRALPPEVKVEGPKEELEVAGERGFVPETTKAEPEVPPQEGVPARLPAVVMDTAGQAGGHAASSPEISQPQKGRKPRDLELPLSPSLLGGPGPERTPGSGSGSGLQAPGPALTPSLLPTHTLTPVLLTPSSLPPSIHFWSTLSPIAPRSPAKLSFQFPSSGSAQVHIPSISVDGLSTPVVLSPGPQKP
# Outline: as §1
# GABPA = biological target: T3, GABPA (Homo sapiens, UniProt Q06546 1-454)
# T3 sequence: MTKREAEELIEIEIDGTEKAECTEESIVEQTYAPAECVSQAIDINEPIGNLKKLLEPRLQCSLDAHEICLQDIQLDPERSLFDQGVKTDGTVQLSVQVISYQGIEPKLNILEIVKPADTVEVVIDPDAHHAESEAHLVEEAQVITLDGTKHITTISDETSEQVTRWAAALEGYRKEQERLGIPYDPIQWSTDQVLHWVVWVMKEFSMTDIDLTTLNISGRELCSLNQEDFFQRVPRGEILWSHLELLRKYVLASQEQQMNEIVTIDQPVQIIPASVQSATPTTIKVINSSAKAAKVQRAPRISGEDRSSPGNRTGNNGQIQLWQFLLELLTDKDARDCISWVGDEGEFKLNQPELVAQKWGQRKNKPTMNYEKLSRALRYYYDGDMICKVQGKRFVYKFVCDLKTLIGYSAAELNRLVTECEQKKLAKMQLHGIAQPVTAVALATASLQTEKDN
# Outline: as §1
# ERG = biological target: T4, ERG (Homo sapiens, UniProt P11308 1-479)
# T4 sequence: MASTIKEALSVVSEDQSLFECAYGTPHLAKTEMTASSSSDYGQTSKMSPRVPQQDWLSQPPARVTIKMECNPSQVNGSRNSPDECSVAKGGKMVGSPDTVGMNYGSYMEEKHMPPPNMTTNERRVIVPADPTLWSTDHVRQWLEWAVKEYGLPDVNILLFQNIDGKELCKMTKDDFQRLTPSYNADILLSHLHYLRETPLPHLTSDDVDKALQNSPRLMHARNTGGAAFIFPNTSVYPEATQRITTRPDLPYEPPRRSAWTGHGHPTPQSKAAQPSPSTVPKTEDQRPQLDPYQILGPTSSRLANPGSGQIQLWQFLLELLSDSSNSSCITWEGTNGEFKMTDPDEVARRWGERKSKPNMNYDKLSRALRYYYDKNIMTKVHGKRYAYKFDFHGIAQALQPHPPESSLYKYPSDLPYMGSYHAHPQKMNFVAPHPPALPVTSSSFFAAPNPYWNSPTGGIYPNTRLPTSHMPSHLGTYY
# Outline: as §1
# ELF1 = ELF1 (Homo sapiens, UniProt P32519 1-619)
# ELF1, sequence (P32519 whole entry): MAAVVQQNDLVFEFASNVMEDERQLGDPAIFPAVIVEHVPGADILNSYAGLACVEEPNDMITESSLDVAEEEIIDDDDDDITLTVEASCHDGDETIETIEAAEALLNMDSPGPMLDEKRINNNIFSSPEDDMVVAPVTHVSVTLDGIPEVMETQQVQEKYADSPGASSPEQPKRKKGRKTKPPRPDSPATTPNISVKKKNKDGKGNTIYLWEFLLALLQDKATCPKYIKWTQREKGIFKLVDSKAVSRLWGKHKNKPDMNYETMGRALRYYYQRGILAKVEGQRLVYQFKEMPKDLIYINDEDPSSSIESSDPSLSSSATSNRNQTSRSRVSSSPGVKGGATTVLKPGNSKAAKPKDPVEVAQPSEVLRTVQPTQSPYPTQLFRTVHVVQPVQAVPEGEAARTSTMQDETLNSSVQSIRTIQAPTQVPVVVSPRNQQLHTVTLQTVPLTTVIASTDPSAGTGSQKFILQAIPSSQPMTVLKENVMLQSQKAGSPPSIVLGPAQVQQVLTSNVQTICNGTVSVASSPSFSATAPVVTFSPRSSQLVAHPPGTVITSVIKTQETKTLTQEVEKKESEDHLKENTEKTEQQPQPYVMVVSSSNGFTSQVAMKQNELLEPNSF
# Outline: as §1
# EHF = biological target: T5, EHF (Homo sapiens, UniProt Q9NZC4 1-300)
# T5 sequence: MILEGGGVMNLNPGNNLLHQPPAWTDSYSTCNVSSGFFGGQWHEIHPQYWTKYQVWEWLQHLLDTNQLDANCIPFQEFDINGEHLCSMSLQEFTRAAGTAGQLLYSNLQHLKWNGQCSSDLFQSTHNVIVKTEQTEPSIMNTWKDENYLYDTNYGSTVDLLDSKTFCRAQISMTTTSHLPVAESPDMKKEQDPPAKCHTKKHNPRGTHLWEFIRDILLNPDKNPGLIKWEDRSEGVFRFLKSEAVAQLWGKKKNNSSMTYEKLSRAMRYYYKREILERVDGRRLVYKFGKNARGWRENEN
# Outline: as §1
# SPI1 = SPI1 (Homo sapiens, UniProt P17947 1-270)
# Outline: as §1
# SPIB = SPIB (Homo sapiens, UniProt Q01892 1-262)
# SPIB, sequence (Q01892 whole entry): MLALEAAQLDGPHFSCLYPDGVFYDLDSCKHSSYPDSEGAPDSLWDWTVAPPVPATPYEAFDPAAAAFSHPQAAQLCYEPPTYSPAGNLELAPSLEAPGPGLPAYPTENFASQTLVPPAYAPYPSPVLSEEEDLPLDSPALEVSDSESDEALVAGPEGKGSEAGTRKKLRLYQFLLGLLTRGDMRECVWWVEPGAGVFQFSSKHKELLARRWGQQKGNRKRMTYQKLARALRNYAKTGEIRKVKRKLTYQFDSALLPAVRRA
# Outline: as §1
# ELK3 = biological target: T6, ELK3 (Homo sapiens, UniProt P41970 1-407)
# T6 sequence: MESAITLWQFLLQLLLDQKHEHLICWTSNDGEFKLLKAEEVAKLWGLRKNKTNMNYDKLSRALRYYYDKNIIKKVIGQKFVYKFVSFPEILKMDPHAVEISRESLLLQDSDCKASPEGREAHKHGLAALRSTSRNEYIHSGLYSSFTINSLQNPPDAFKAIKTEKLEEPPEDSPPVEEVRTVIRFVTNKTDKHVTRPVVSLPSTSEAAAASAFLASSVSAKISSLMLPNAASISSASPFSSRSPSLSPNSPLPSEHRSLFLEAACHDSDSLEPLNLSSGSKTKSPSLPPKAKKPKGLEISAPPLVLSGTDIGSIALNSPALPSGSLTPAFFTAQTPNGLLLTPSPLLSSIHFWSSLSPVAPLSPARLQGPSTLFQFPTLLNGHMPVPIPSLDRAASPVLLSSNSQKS
# Outline: as §1
sequence,measurement,setting,value
ATATCG,binding signal,FLI1,"1.09 fold enrichment (6-mer frequency, TF over GST control)"
same,binding signal,ELK1,"1.16 fold enrichment (6-mer frequency, TF over GST control)"
same,binding signal,GABPA,"1.14 fold enrichment (6-mer frequency, TF over GST control)"
same,binding signal,ERG,"1.08 fold enrichment (6-mer frequency, TF over GST control)"
same,binding signal,ELF1,"1.16 fold enrichment (6-mer frequency, TF over GST control)"
same,binding signal,EHF,"1.13 fold enrichment (6-mer frequency, TF over GST control)"
same,binding signal,SPI1,"1.23 fold enrichment (6-mer frequency, TF over GST control)"
same,binding signal,SPIB,"1.17 fold enrichment (6-mer frequency, TF over GST control)"
same,binding signal,ELK3,"1.19 fold enrichment (6-mer frequency, TF over GST control)"

# Source: paper PMC7862700, “An all-to-all approach to the identification of sequence-specific readers for epigenetic DNA modifications on cytosine”
